Hit rate of the full screen: of about 4,500 compounds, about 200 (4.4%) were called active. What follows is part of a selection rich in actives, with near analogues and random picks from the rest. Values without a mark were called inactive.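 How the source made its calls: active means cell survival measured by absorbance rises more than 2.5-fold over infected cells without compound; inactive means the rest.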
assay: survival after telomere uncapping, modulators, primary screen, cell-based (AID 1259312); settings: HCT116 + Ad-hTR-mut, MTT, 5 d; at 10 µM, hits give high values;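 further: virus expresses mutant telomerase RNA that uncaps telomeres and kills cells; compound added 2 days after infection so exposure lasts 3 days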

Row | SMILES | fold change
1 | N#CC1(C#N)C(c2ccc(O)cc2)C(C(=O)c2ccccc2)N2c3ccccc3C=CC21 (stereo unspecified) | 1.02
2 | O=[N+]([O-])c1ccc2c(c1)oc1ccc(S(=O)(=O)N3CCCC3)cc12 | 1.12
3 | CC(=O)OC1CCC2(C)C(=CCC3C2CCC2(C)C(C(C)O)CCC32)C1 (stereo unspecified) | 3.23 (active)
4 | O=[N+]([O-])c1ccccc1S(=O)(=O)n1cnc2ccccc21 | 3.82 (active)
5 | c1cnc(SCc2ccc3nsnc3c2)nc1 | 1.11
6 | N#CC1=C(N)n2c(s/c(=C\c3ccc(Cl)cc3)c2=O)=C(C#N)C1c1ccc(Cl)cc1 (stereo unspecified) | -1.6
7 | O=[N+]([O-])c1ccc(-n2nnc3ccccc32)c([N+](=O)[O-])c1 | -1.31
8 | c1ccc2cc3[nH]c(CN4CCOCC4)nc3cc2c1 | 1.25
9 | O=c1[nH]c(O)c(C=Nc2ccccc2Br)c(=O)[nH]1 | inactive
10 | Nc1cc2ccccc2cc1N | -1.17
11 | NNC(=O)C(=O)Nc1nccs1 | -2.19
12 | O=c1c(C=NCc2cccs2)c(C(F)(F)F)[nH]n1-c1nc2ccccc2s1 | inactive
13 | CCOC(=O)C1CCN(C(C)=O)CC1 | 3.8 (active)
14 | OC1CCC2Cc3ccccc3N=C12 (stereo unspecified) | -1.24
15 | O=C1NC(=S)N/C1=C\c1cc(Br)cc(Br)c1O | -1.6
16 | COc1ccc(S(=O)(=O)N2CCCc3ccccc32)cc1 | -1.9
17 | COc1ccc(C2C3CCC=C3C(C#N)=C(N)C2(C#N)C#N)cc1 (stereo unspecified) | -1.15
18 | Clc1ccc(-c2nnc(SCc3nc(-c4ccccc4)no3)o2)cc1 | -1.07
19 | O=c1[nH]c(/C=C/c2ccc(Br)cc2)c([N+](=O)[O-])c(=O)[nH]1 | 3.45 (active)
20 | CCCCOC1CC[C@@]2(C)C(=CC[C@H]3[C@@H]4CC[C@H]([C@H](C)CCCC(C)C)[C@@]4(C)CC[C@@H]32)C1 (stereo partly specified) | -1.1
21 | COc1ccc(OC)c(N=Cc2cc(Br)ccc2O)c1 | active
22 | O=C(Nc1ccc(Cl)cc1)Nc1ccc(Cl)cc1Cl | -2.79

Row | SMILES | fold change
23 | O=S(=O)(c1ccc(Cl)cc1)N1CCCc2ccccc21 | 1.97
24 | CC(=O)Nc1sc2c(c1C(N)=O)CCCC2 | -1.98
25 | COC(=O)c1cc2cc(Br)ccc2o1 | -2.17
26 | O=S(=O)(NCc1ccco1)c1ccc(Br)cc1 | 2.26
27 | Cc1nc2ccccc2nc1NO | active
28 | O=S(=O)(Oc1ccc(N=Cc2cccs2)cc1)c1ccc(Cl)cc1 | 2.24
29 | O=C(O)Cn1cc([N+](=O)[O-])cn1 | 2.02
30 | C[C@H](CCC(=O)O)[C@H]1CC[C@H]2[C@@H]3[C@H](O)C[C@@H]4C[C@H](O)CC[C@]4(C)[C@H]3C[C@H](O)[C@]12C | -1.01
31 | COc1ccnc2cc(Cl)ccc12 | 1.06
32 | COc1ccc(NS(=O)(=O)c2ccc(N=Cc3cc(Br)cc(Br)c3O)cc2)nn1 | inactive
33 | Nc1nonc1C(=O)NCCNS(=O)(=O)c1ccccc1 | 3.28 (active)
34 | O=C(CCl)N1CCc2ccccc21 | 3.82 (active)
35 | CC(Nc1cc(Cl)ccc1[N+](=O)[O-])C12CC3CC(CC(C3)C1)C2 (stereo unspecified) | -1.01
36 | COc1ccc2c(c1)-c1c(ssc1=S)C(C)(C)N2C(=O)CSc1ncn[nH]1 | -3.53
37 | CCCCCCCCCCCC(=O)Nc1nccs1 | -1.36
38 | O=c1[nH]c2ccccc2[nH]c1=O | 5 (active)
39 | Cn1c(=O)oc2ccc(S(=O)(=O)Nc3ccc4c(c3)n(C)c(=O)n4C)cc21 | -1.89
40 | COc1ccc2[nH]c(=O)c(=O)[nH]c2c1 | 1.16
41 | O=C(N=Nc1c(O)[nH]c2ccccc12)c1cc(-c2ccco2)[nH]n1 | inactive
42 | O=c1cc(-c2cccc(O)c2)oc2cc(O)ccc12 | -1.53
43 | O=S(=O)(Nc1cc(Cl)cc(Cl)c1)c1cccs1 | -1.41
44 | O=[N+]([O-])c1ccc(N2CCN(S(=O)(=O)c3cc(Cl)ccc3Cl)CC2)cc1 | 5.36 (active)

Row | SMILES | fold change
45 | c1ccc(-c2nc(-c3cccnc3)[nH]c2-c2ccccc2)cc1 | 1.14
46 | O=C(O)CCC(=O)Nc1nccs1 | -1.01
47 | Cc1sc(NC(=O)Cn2nc(C(F)(F)F)cc2C)c(C(N)=O)c1C | -1.23
48 | O=C1C=CC(=C(c2ccc(O)c(O)c2)c2ccccc2S(=O)(=O)O)C=C1O | 1.05
49 | O=C(O)/C=C/C(=O)NC1CCCCNC1=O (stereo unspecified) | -1.55
50 | Cc1cc(C)cc(OCC(=O)N=Nc2c(O)[nH]c3ccccc23)c1 | inactive
51 | O=C1NC(=S)N/C1=C/c1c(F)cccc1Cl | 1.33
52 | O=S(=O)(Nc1nc2ccccc2nc1N1CCOCC1)c1ccccc1 | -1.42
53 | O=S(=O)(Nc1ccc(Br)cc1)c1ccc(Cl)cc1 | 1.91
54 | OCCN=Cc1c(O)ccc2ccccc12 | inactive
55 | Cc1ccc2[nH]c3nc4ccccc4nc3c2c1 | -1.34
56 | COc1cccc2c(C)nc(N=C(N)N)nc12 | 1.65
57 | O=C(C[n+]1ccccc1)c1cccs1 | 4.15 (active)
58 | CCc1sc(/C=C(/C#N)C(=O)OC(C)C)cc1Br | -3.71
59 | Cn1c(=O)n(C)c2cc(S(=O)(=O)N3CCCCC3)ccc21 | -4.28
60 | COc1cc(C(c2ccccc2)(c2ccccc2)c2ccccc2)cc2c1NC(C)(C)C=C2C | 2.23
61 | CC(C)(C)c1[nH]nc2c1C1(C(=O)Nc3ccccc31)C(C#N)=C(N)O2 (stereo unspecified) | 4.19 (active)
62 | COC(=O)/C(C#N)=C\c1cccn1C | 4.23 (active)
63 | c1ccc2cc(NCSCc3nc4ccccc4c4ccccc34)ccc2c1 | -1.54
64 | CCOC(=O)c1nonc1N | 3.82 (active)
65 | CCOC(=O)c1c(NC(=O)C(F)(F)F)sc2c1CCN(C(=O)OCC)C2 | 1.21
66 | Cc1cc(C)nc(SCCC(=O)O)n1 | -2.76

Row | SMILES | fold change
67 | O=c1[nH]nc(CSCc2ccc(Cl)cc2)[nH]1 | inactive
68 | O=c1c2ccc(Cl)c3c(Cl)ccc(c32)c2nc3ccccc3n12 | -2.06
69 | Cc1ccc(-c2nnc(CSc3nnc(-c4ccccc4)o3)o2)n1C | -1.36
70 | CC1CCCN(S(=O)(=O)c2ccc(Br)cc2)C1 (stereo unspecified) | 1.44
71 | COc1cc(N=Cc2cc3ccccc3nc2Cl)c(OC)cc1Cl | 3.58 (active)
72 | O=[N+]([O-])c1ccc(N2CCN(S(=O)(=O)c3ccc4ccccc4c3)CC2)c2ncccc12 | -1.06
73 | Cc1[nH]nc2c1C1(CCSCC1)C(C#N)=C(N)O2 | -1.42
74 | O=S(=O)(NCC1CCCO1)c1ccccc1 (stereo unspecified) | -1.72
75 | CCc1cc(C=C(Cl)Cl)oc(=O)c1C | -1.84
76 | CC(=O)OC[C@H]1O[C@@H](n2ncc(=O)[nH]c2=O)[C@H](OC(C)=O)[C@@H]1OC(C)=O | -1.81
77 | CNC(=S)Nc1ccccc1 | -1.89
78 | Oc1ccc2ccccc2c1CNCCNCc1c(O)ccc2ccccc12 | 3.72 (active)
79 | Brc1ccc(C(Br)C(Br)c2ccccc2Br)cc1 (stereo unspecified) | -2.96
80 | CC(=O)OCC1OC(n2ccc(=O)[nH]c2=O)C(OC(C)=O)C1OC(C)=O (stereo unspecified) | -1.3
81 | Cc1nccn1CCC(=O)O | 5.01 (active)
82 | O=S(=O)(NC1CCCCCC1)c1ccc(F)cc1 | -1.23
83 | CC(Sc1ccccn1)c1nc(N)nc(N2CCCc3ccccc32)n1 (stereo unspecified) | -4.94
84 | CN1C(=O)C2(C(C#N)=C(N)Oc3c2c(=O)n(C)c(=O)n3C)c2ccccc21 (stereo unspecified) | -1.14
85 | COc1ccc(C2C=COc3n[nH]c(-c4ccccc4)c32)cc1OC (stereo unspecified) | 2.04
86 | Oc1ccc2ccccc2c1C=Nc1ccc(Cl)cn1 | active
87 | O=c1[nH]c2cc(NCCCO)c([N+](=O)[O-])cc2[nH]1 | -1.46
88 | NS(=O)(=O)c1cc(C(=O)O)c(Cl)cc1Cl | -1.78

Row | SMILES | fold change
89 | O=C(O)c1[nH]ncc1[N+](=O)[O-] | 1.94
90 | COc1ccc(N/C=C(\C#N)C(N)=S)cc1OC | -3.68
91 | N#Cc1c(N)nc2c(c1-c1cccc(Br)c1)CCCCC2 | -1.02
92 | CCOC(=O)c1c(NC(=O)c2cccs2)sc2c1CCCCC2 | 1.37
93 | Cc1cc(=O)[nH]c(SCc2ccon2)n1 | inactive
94 | N=C(N)SCc1ccc(Cl)cc1 | 2.73 (active)
95 | Cn1nnnc1SCC(=O)Nc1ccc(F)c(Cl)c1 | -2.05
96 | Brc1csc(-c2cc(Br)cs2)c1 | -1.44
97 | COC1OC2COC(c3ccccc3)OC2C(O)C1O (stereo unspecified) | 3.25 (active)
98 | CN1CCN(Cc2cc(Cl)c3cccnc3c2O)CC1 | 3.37 (active)
99 | C=CCOC1OC(COC(C)=O)C(OC(C)=O)C(OC(C)=O)C1OC(C)=O (stereo unspecified) | 3.1 (active)
100 | Cc1cc(C)c2c(c1)-c1c(ssc1=S)C(C)(C)N2C(=O)c1ccccc1 | -2.03
101 | O=C(C1=C(O)C(=O)N(CCN2CCOCC2)C1c1ccco1)c1ccco1 (stereo unspecified) | -1.73
102 | CN(C(=O)CSC(=S)N1CCCC1)c1ccccc1 | 1.5
103 | CN1CC(C(=O)Nc2ccc3c4c(cccc24)CC3)CC1=O (stereo unspecified) | 1.08
104 | NC(=O)c1[nH]ncc1[N+](=O)[O-] | 1.08
105 | CC(C)N1C=C(Cc2ccc(F)cc2)C2=C(C1)C(c1ccc(F)cc1)C(C#N)=C(N)O2 (stereo unspecified) | 1.45
106 | CC(=O)NS(=O)(=O)c1ccc(N)cc1 | -1.73

From PubChem BioAssay AID1259312 (Keith Lab, Institute of Cancer Science, University of …, 2017)
